Bioassay records (PubChem)
Sampled rows, rich in hits. Any-hit rate of the full collection: about 1.6%.
PABP polyA inh = PABP poly(A) RNA binding inhibitors, primary screen, biochemical, fluorescence polarization, uHTS; inhibition, % at 35 µM; AID 2014, 2009; 290,000 tested, 1% active;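 note: calls also rest on retests at 20 µM and on dose response follow-up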
PERK inh = block of dimerizer-induced PERK translation repression, primary screen, PERK inhibitor project, CHO PERK-DD cells, SEAP luminescence, HTS; Eukaryotic translation initiation factor 2-alpha kinase 3 (Homo sapiens), Q9NZJ5; CHO PERK-DD fusion, SEAP luminescence translation reporter; inhibition, % at 5.6 µM; 220,000 tested, 0.17% active;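 active = inhibition above the mean inhibition of all tested compounds plus 3 SD, set separately per screening campaign, cut at about 2.9% in these data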;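 note: PERK kinase domain activated by AP20187 dimerizer at 100 nM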
MLLE-PAM2 inh = inhibitors of PABP1 MLLE–PAM2 peptide binding, primary screen, biochemical, fluorescence polarization, FITC-PAM2, GST-MLLE | 360,000 tested, 0.36% active | inhibition, % at 20 µM | Polyadenylate-binding protein 1 (Homo sapiens), P11940 | AID 588489, 2011; in the data active = inhibition above about 35%, passing the limit was not always enough
eIF4H inh = human eIF4H binding inhibitors, primary screen, translation initiation inhibitor project, biochemical, uHTS, fluorescence polarization; eIF4H fluorescence polarization binding assay; AID 2012, 2009; 290,000 tested, 0.94% active; inhibition, % at 35 µM;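 note: calls also rest on retests at 20 µM and on dose response follow-up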
eIF4E 4G PPI = eIF4E–eIF4G protein interaction inhibitors, primary screen, biochemical, uHTS, TR-FRET, eIF4GI fragment. Eukaryotic translation initiation factor 4E (Mus musculus) + Eukaryotic translation …. TR-FRET eIF4E-eIF4GI(517-606) binding, 2 h. inhibition, % at 21.7 µM. 220,000 tested, 0.37% active. AID 782, 2007;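 active = inhibition above about 30%, limit read from the data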
Large screens that a line does not name were inactive; [ ] = another dose, or the depositor's remark. Unless noted, the rule behind the calls is not given here.

CCCc1cc(=O)[nH]c(SCCOc2ccc(Cl)cc2)n1	PERK inh 2.9
CC1CCc2c(sc(NC(=O)c3ccc(Cn4cc([N+](=O)[O-])cn4)o3)c2C#N)C1 (stereo not drawn)	PABP polyA inh 22, eIF4H inh 76
CN(C)S(=O)(=O)c1ccc(N2CCCC2)c(C(=O)N2CCN(S(=O)(=O)c3ccccc3F)CC2)c1	none (no result: PABP polyA inh, PERK inh, eIF4H inh, eIF4E 4G PPI)
CCOC(=O)NC1=NCC(C)(C)S1	none (no result: PABP polyA inh, PERK inh, eIF4H inh, eIF4E 4G PPI)
CC(C)(C)OC(=O)NCc1ccc(CNC(=O)c2[nH]cnc2C(=O)NC2CCN(C(=O)OC(C)(C)C)CC2)cc1	none (no result: PABP polyA inh, PERK inh, eIF4H inh, eIF4E 4G PPI)
COc1ccc(-c2cc(C(=O)N3CCCC3)c3ccccc3n2)cc1	none (no result: PABP polyA inh, PERK inh, eIF4H inh, eIF4E 4G PPI)
Cc1ccc(C)n1-c1nccc(-c2ccco2)n1	PABP polyA inh 8.2, eIF4H inh 54
CC(NC(=O)c1ccc(Cn2cc([N+](=O)[O-])cn2)o1)c1ccccc1 (stereo not drawn)	eIF4E 4G PPI 36[fluorescence artefact?]
Cc1ccc(NC(=S)N(CCCN2CCN(C)CC2)Cc2cccs2)cc1C	PABP polyA inh 106
O=c1cc(O)c(-c2ccc(Cl)c(Cl)c2)c(Cl)[nH]1	PABP polyA inh 7.5, eIF4H inh 82
Cc1c(N2C(=O)/C(=C3\C(=O)N(CC(=O)O)c4ccccc43)SC2=S)c(=O)n(-c2ccccc2)n1C	MLLE-PAM2 inh 52
Nc1c(Br)cc2c(c1Br)C(O)c1ccccc1-2 (stereo not drawn)	none (no result: PABP polyA inh, PERK inh, eIF4H inh, eIF4E 4G PPI)
COc1cccc(-c2cc3nc(C)c(C)c(N4CCN(C(=O)c5ccoc5)CC4)n3n2)c1	none (no result: PABP polyA inh, PERK inh, eIF4H inh, eIF4E 4G PPI)
CCN(CC)C(=O)C1=C(C)N(CCCOC)C(=O)C(CC(=O)NC(c2ccccc2)c2ccccc2)C1 (stereo not drawn)	none (no result: PABP polyA inh, PERK inh, eIF4H inh, eIF4E 4G PPI)
CC(OC(=O)c1ccc(S(=O)(=O)NCc2ccco2)cc1)C(=O)Nc1ccccc1 (stereo not drawn)	none (no result: PABP polyA inh, PERK inh, eIF4H inh, eIF4E 4G PPI)
COc1ccc(NS(=O)(=O)c2cc(NC(=O)CCSc3ccccc3)ccc2OC)cc1	PABP polyA inh 75, eIF4H inh 5.3
COc1ccc(-c2cc(C(=O)N3CCN(c4ncccn4)CC3)c3ccccc3n2)c(OC)c1	none
CC(=O)c1ccc(OCc2cc(C(=O)N(C)CC3COc4ccccc4O3)no2)cc1 (stereo not drawn)	none (no result: PABP polyA inh, PERK inh, eIF4H inh, eIF4E 4G PPI)
C/C(=N\Nc1nc2ccccc2c(=O)n1O)c1ccco1	eIF4H inh 79 (no result: PERK inh, eIF4E 4G PPI)
COc1cccc(CC(=O)N2CCN(c3ccccc3[N+](=O)[O-])CC2)c1	PABP polyA inh active, eIF4H inh 52
Cc1ccc(/C=C2\SC(=S)N(c3c(C)n(C)n(-c4ccccc4)c3=O)C2=O)cc1	MLLE-PAM2 inh 47
Cc1cc(C)c(C)c(S(=O)(=O)N2CCN(C(=O)c3cc(S(=O)(=O)N4CCOCC4)ccc3F)CC2)c1C	none (no result: PABP polyA inh, PERK inh, eIF4H inh, eIF4E 4G PPI)
CCCCCc1c(O)nc(SCCN(CC)CC)[nH]c1=O	PABP polyA inh 76, eIF4H inh active
FC(F)(F)c1cccc(NC(=S)Nc2cccc(NC(=S)Nc3cccc(C(F)(F)F)c3)n2)c1	MLLE-PAM2 inh 47
O=C(O)CCN1C(=O)c2ccc(NC(=O)c3ccco3)cc2C1=O	none
CCCCN(CC)CCCNC(=O)CC1Oc2ccccc2NC1=O (stereo not drawn)	none
Cc1cc(C)n(CCCO)c(=O)c1C#N	none
COc1cccc(N2CCN(C(=O)c3[nH]c(C)c(C(C)=O)c3C)CC2)c1	none
O=C(Nc1ccccc1F)NC1CCN(Cc2nnnn2Cc2ccc(F)cc2)CC1	none
C[C@H]1CN([C@@H](C)CO)S(=O)(=O)c2ccc(Br)cc2O[C@@H]1CN(C)C(=O)Cc1ccccc1	none (no result: PABP polyA inh, PERK inh, eIF4H inh, eIF4E 4G PPI)
CC(NC(=O)CSC1=NCCS1)c1ccccc1 (stereo not drawn)	MLLE-PAM2 inh 46
NC1(C(=O)O)CCCCC1c1ccccc1 (stereo not drawn)	none (no result: PABP polyA inh, PERK inh, eIF4H inh, eIF4E 4G PPI)
O=C(CSc1nc(O)c(Cc2ccccc2)c(=O)[nH]1)c1ccccc1	MLLE-PAM2 inh 41
N#CC(C#N)=C1C=C2C=C(N3CCCCC3)CCC2CC1 (stereo not drawn)	eIF4H inh inconclusive (no result: MLLE-PAM2 inh)
Cc1cccc(NS(=O)(=O)c2cccc(C(=O)NCC(c3ccc(F)cc3)N3CCOCC3)c2)c1 (stereo not drawn)	none (no result: PABP polyA inh, PERK inh, eIF4H inh, eIF4E 4G PPI)
O=C1c2cc3c(cc2CCC1c1ccc2c(c1)OCO2)OCO3 (stereo not drawn)	none (no result: PABP polyA inh, PERK inh, eIF4H inh, eIF4E 4G PPI)
O=C(NC1(O)C(=O)c2ccccc2C1=O)c1ccccc1	none
CC(C)CNC(=O)c1ccc2c(c1)C(=O)N(Cc1ccco1)C2=O	none (no result: PERK inh, eIF4E 4G PPI)
O=C(O)c1ccccc1C(=O)N1CCN(c2ccccc2)CC1	none
Cc1oc(-c2ccc(Cl)cc2)nc1CN1CCC(C(=O)NCc2ccco2)CC1	eIF4E 4G PPI 64
O=C(Nc1ccc(S(=O)(=O)Nc2nccs2)cc1)c1ccc(F)c(S(=O)(=O)N2CCOCC2)c1	eIF4H inh 52
O=C(N/N=C/c1ccc(O)c(O)c1O)/C(=C/c1ccc([N+](=O)[O-])cc1)NC(=O)c1ccccc1	PABP polyA inh 59, eIF4H inh 105
CSc1nc2c(=S)[nH]c(=S)[nH]c2s1	MLLE-PAM2 inh 39 (no result: PABP polyA inh, PERK inh, eIF4H inh, eIF4E 4G PPI)
COc1ccc(C(=O)OCC(=O)NCC2CCCCC2)c(OC)c1	none (no result: PABP polyA inh, PERK inh, eIF4H inh, eIF4E 4G PPI)
COC(=O)C1(Cc2ccc(O)c(CC3OC3(C)C)c2)OC(=O)C(O)=C1c1ccc(O)cc1 (stereo not drawn)	eIF4E 4G PPI 96 (no result: PERK inh)
COc1ccc(C2=Cc3ccc(OC(C)=O)cc3OC2)cc1	none (no result: PABP polyA inh, PERK inh, eIF4H inh, eIF4E 4G PPI)
O/N=C1/CCc2cccc3cccc1c23	PABP polyA inh 82, eIF4H inh 62
N#CC1=C(N)C(C#N)(C#N)C(c2cccnc2)C2CN(C(=O)OCc3ccccc3)CC=C12 (stereo not drawn)	eIF4H inh 66
O=C(Nc1ccc(S(=O)(=O)Nc2nccs2)cc1)c1ccc(S(=O)(=O)N2CCOCC2)cc1	none
COc1cc(-c2c(C(C)=O)c(C)nc3c2C(=O)c2ccccc2-3)cc(OC)c1OC	none (no result: PERK inh, eIF4E 4G PPI)
N#Cc1c(=O)c2nc(NCc3ccccc3)ncc2n2ccccc12	PABP polyA inh 54, eIF4H inh 84
NC(CO)C(=O)NNCc1ccc(O)c(O)c1O (stereo not drawn)	PABP polyA inh 8.4, MLLE-PAM2 inh 48, eIF4H inh 97
CC(=O)c1sc2nc(-c3ccco3)ccc2c1N	PABP polyA inh 84, eIF4H inh 91
O=C(NC1CCCc2ccccc21)c1c(F)cccc1Cl (stereo not drawn)	none (no result: PERK inh, eIF4E 4G PPI)
O=C(N/N=C/c1ccccc1O)c1cc(=O)[nH]c2ccccc12	eIF4E 4G PPI 40[fluorescence artefact?] (no result: MLLE-PAM2 inh)
CC(=O)Nc1ccc(NC(=O)C(C)OC(=O)c2c(NC(C)=O)sc(C)c2C)cc1 (stereo not drawn)	none (no result: PABP polyA inh, PERK inh, eIF4H inh, eIF4E 4G PPI)
NS(=O)(=O)c1ccc(NC(=O)C2Cc3ccccc3CN2C(=O)c2ccco2)cc1 (stereo not drawn)	PABP polyA inh 34, eIF4H inh 70 (no result: PERK inh, eIF4E 4G PPI)
C=CCSC1=N/C(=C\c2cc(OC)c3c(c2)OCO3)C(=O)S1	eIF4H inh 57
CCCOc1cccc(-c2nn(-c3ccccc3)cc2/C=C(\C#N)C(=O)NCCCn2ccnc2)c1	PABP polyA inh 50, eIF4H inh inconclusive
CN1C(=O)c2cccc(NCCCN3C(=O)c4ccccc4C3=O)c2C1=O	PABP polyA inh 94, eIF4H inh 66
C=CCO/N=C(/C)c1ccc(Oc2cnccn2)cc1	PABP polyA inh 74, eIF4H inh 7.9
COc1ccc(NC(=O)C2CC(=O)N/C(=N/N=C/c3ccco3)S2)cc1 (stereo not drawn)	none
CCOc1cc(C(=S)N2CCOCC2)ccc1OC	MLLE-PAM2 inh 56
CSc1ccc(/C=C(\C(=O)O)c2ccc(S(=O)(=O)N3CCCC3)s2)cc1	none (no result: PABP polyA inh, PERK inh, eIF4H inh, eIF4E 4G PPI)
CCN1CCN(S(=O)(=O)c2ccc(Cl)c(C(=O)N(C)CC(=O)Nc3c(C)cccc3C)c2)CC1	none (no result: PABP polyA inh, PERK inh, eIF4H inh, eIF4E 4G PPI)
